# Where “and” joins values, the source holds several entries; their conditions need not be identical. Identical values can stand only once. Out of some 57,000 compounds screened, about 200 (0.35%) were called active. This excerpt belongs to a sample that is enriched for actives. A number with no mark means an inactive call.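 How the source made its calls: active means mean inhibition of replicates at least 50% and every single replicate also reaching 50%; inconclusive means mean inhibition at least 50% but some replicate falls below 50%; inactive means mean inhibition under 50%.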
# Biological target: Histone-lysine N-methyltransferase EZH2 (Homo sapiens) (UniProt Q15910)
# Sequence (Q15910 whole entry, looked up): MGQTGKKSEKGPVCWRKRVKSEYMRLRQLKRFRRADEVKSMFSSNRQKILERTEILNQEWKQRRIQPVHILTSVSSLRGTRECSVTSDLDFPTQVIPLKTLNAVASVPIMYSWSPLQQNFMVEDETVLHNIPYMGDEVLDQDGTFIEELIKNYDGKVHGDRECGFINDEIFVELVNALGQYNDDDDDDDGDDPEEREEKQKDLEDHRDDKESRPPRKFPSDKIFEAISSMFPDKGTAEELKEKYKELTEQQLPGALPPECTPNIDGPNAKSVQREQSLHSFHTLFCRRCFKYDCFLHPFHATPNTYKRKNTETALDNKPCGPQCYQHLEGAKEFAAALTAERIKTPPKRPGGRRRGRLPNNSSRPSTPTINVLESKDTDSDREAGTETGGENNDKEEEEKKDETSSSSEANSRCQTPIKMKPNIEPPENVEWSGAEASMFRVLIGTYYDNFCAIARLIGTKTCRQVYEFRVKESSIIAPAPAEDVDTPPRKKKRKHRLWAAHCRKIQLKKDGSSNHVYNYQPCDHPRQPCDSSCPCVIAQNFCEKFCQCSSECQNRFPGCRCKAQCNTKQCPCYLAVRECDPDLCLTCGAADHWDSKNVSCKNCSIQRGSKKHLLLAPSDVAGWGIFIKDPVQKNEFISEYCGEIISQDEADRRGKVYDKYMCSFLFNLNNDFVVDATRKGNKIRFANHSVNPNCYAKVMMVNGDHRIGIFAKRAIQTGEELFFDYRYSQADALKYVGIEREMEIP
# Assay: EZH2/PRC2 methyltransferase inhibitors, primary screen, biochemical, DELFIA time-resolved fluorescence, single point (AID 651548);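 further: dimethyl H3K27 on biotinylated H3 21-44 peptide detected by antibody; plate controls were median neutral control wells for no effect and median positive control wells for full effect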
# Conditions: PRC2 H3K27 methylation, DELFIA TRF, 1 h; at 12.5 µM; stronger effect = higher value
row,SMILES,inhibition
1,C[C@H]1CN([C@@H](C)CO)C(=O)c2cc(Br)cnc2O[C@@H]1CN(C)S(=O)(=O)c1ccc(F)cc1,30.8%
2,C[C@@H]1CN([C@H](C)CO)S(=O)(=O)c2ccc(C#CC3CCCCC3)cc2O[C@H]1CN(C)C(=O)Cc1ccncc1,-42.6% and -20.9%
3,CCOC(=O)C1CCCN(C(=O)c2c[nH]n3c(=O)c(Cc4ccc(Cl)cc4)c(C)nc23)C1 (centres undefined),11.7%
4,COCCNC(=O)C[C@H]1CC[C@H](NS(=O)(=O)c2ccc(C)cc2)[C@@H](CO)O1,-9.8%
5,C[C@@H](NC(=O)C[C@@H]1CC[C@H](NC(=O)Cc2ccccn2)[C@H](CO)O1)c1ccccc1,5.38%
6,O=C(CCCCCC(=O)Nc1ccccc1O)N/N=C/c1ccc(I)cc1,14.9%
7,C[C@@H]1CN([C@@H](C)CO)S(=O)(=O)c2ccc(C3=CCCCC3)cc2O[C@@H]1CN(C)C(=O)CN(C)C,-15.1%
8,CO[C@H]1CN(C)C(=O)c2ccc(NS(C)(=O)=O)cc2OC[C@@H](C)N(Cc2ccccc2)C[C@H]1C,27.6%
9,CO[C@@H]1CN(C)C(=O)c2ccc(NC(=O)C3CCC3)cc2OC[C@H](C)N(C(=O)CN(C)C)C[C@H]1C,0.087%
10,C[C@@H]1CN([C@H](C)CO)S(=O)(=O)c2ccc(C#CCC3CCCC3)cc2O[C@H]1CN(C)Cc1ccc(C(=O)O)cc1,58.1% (active)
11,CO[C@@H]1CN(C)C(=O)c2cc(NC(=O)c3ccccc3)ccc2OC[C@@H](C)N(C(C)=O)C[C@@H]1C,4.81%
12,COc1cccc(NC(=O)N[C@@H]2C=C[C@H](CC(=O)NCc3ccccn3)O[C@H]2CO)c1,-2.05%
13,C[C@@H]1CN([C@H](C)CO)C(=O)c2cc(NC(=O)CCCN(C)C)ccc2O[C@@H](C)CCCCO[C@H]1CN(C)CC1CCCCC1,-6.09%
14,O=C(C[C@@H]1C=C[C@H](NC(=O)C2CCC2)[C@@H](CO)O1)NCC1CC1,10.5%
15,O=C(Nc1ccccc1F)N[C@@H]1CC[C@H](CCNC(=O)C2CC2)O[C@@H]1CO,-5.22%
16,CCCC(=O)Nc1ccc2c(c1)C(=O)N(C)C[C@@H](OC)[C@@H](C)CN(C(=O)CC)[C@H](C)CO2,8.4%
17,CC(C)NC(=O)N(C)C[C@@H]1Oc2cc(C#C[C@H](C)O)ccc2S(=O)(=O)N([C@@H](C)CO)C[C@H]1C,8.88%
18,CCCN1C[C@H](C)[C@@H](OC)CN(C)C(=O)c2ccc(NC(=O)C3CCOCC3)cc2OC[C@H]1C,7.14%
19,CO[C@@H]1CN(C)C(=O)c2cc(NS(=O)(=O)c3ccc(Cl)cc3)ccc2OC[C@H](C)NC[C@@H]1C,3.36%
20,CO[C@@H]1CN(C)C(=O)c2cc(NC(=O)NC3CCCCC3)ccc2OC[C@H](C)N(CC2CC2)C[C@H]1C,-6.48%

row,SMILES,inhibition
1,CO[C@H]1CN(C)C(=O)c2ccc(NC(=O)c3cnccn3)cc2OC[C@@H](C)N(C(C)=O)C[C@H]1C,7.05%
2,O=C(CCCCCCC(=O)Nc1ccccc1O)N/N=C/c1ccc(C(F)(F)F)cc1,-17.5%
3,O=C(C[C@@H]1C=C[C@@H](NS(=O)(=O)c2ccc(F)cc2)[C@@H](CO)O1)NCCN1CCCCC1,7.22%
4,O=C(C[C@H]1C=C[C@H](NC(=O)c2cnccn2)[C@@H](CO)O1)NCc1ccccc1F,4.44%
5,CCC(=O)N(C)C[C@H]1Oc2cc(C#CC3CC3)ccc2S(=O)(=O)N([C@H](C)CO)C[C@H]1C,-6.49%
6,CN(C)CC(=O)N[C@@H]1CC[C@H](CCn2cc(C3CCCC3)nn2)O[C@H]1CO,-5.37%
7,COc1ccccc1NC(=O)N[C@H]1CC[C@@H](CC(=O)N[C@@H](C)c2ccccc2)O[C@H]1CO,-11.3%
8,C[C@H](CO)N1C[C@H](C)[C@@H](CN(C)C(=O)c2cccc(F)c2)Oc2cc(-c3cncnc3)ccc2S1(=O)=O,14.3% and -4.79%
9,Cc1ccc(S(=O)(=O)N[C@@H]2CC[C@H](CCn3cc(-c4cccc(F)c4)nn3)O[C@@H]2CO)cc1,-11.1%
10,O=C(C[C@H]1C[C@@H]2c3cc(NC(=O)C4CCC4)ccc3O[C@@H]2[C@@H](CO)O1)NCCN1CCCCC1,1.25%
11,C[C@@H]1CN([C@@H](C)CO)C(=O)c2cc(C#CC3CCCCC3)cnc2O[C@@H]1CN(C)Cc1cncnc1,-2.95%
12,CCCNC(=O)N(C)C[C@H]1Oc2cc(-c3ccncc3)ccc2S(=O)(=O)N([C@H](C)CO)C[C@@H]1C,2.1%
13,O=C(C[C@@H]1C[C@@H]2c3cc(NC(=O)c4ccc5c(c4)OCO5)ccc3O[C@@H]2[C@H](CO)O1)NCC1CC1,6.48%
14,C[C@@H]1CN([C@H](C)CO)S(=O)(=O)c2ccc(-c3ccccc3)cc2O[C@H]1CN(C)C(=O)C1CCC1,-4.42%
15,COc1cccc(S(=O)(=O)N[C@H]2C=C[C@H](CC(=O)NCc3ccc(Cl)cc3)O[C@@H]2CO)c1,7.24%
16,CN(C)C(=O)C[C@H]1C[C@H]2c3cc(NC(=O)Nc4ccc(C(F)(F)F)cc4)ccc3O[C@H]2[C@@H](CO)O1,-22.5%
17,O=C(CN1CCOCC1)N[C@H]1CC[C@@H](CCNS(=O)(=O)c2ccccc2F)O[C@H]1CO,0.878%
18,CN(C)C(=O)C[C@H]1C[C@@H]2c3cc(NC(=O)NC4CCCCC4)ccc3O[C@@H]2[C@@H](CO)O1,9.52%
19,O=C(N[C@@H]1CC[C@@H](CC(=O)N2CCc3ccccc3C2)O[C@@H]1CO)C1CCOCC1,-3.58%

# Reference: PubChem BioAssay AID651548 (Broad Institute, 2012)
